Measurements as given in PubChem BioAssay AID620 (Sanford-Burnham Center for Chemical Genomics, 2007).
The campaign covered roughly 87,000 compounds. About 360 (0.41%) were called active. Cut-off read from the data, not from the text of the source: active = cytotoxicity above about 50%; inactive = the rest. The list comes from a sample in which actives are over-represented; it also holds similar structures and randomly drawn compounds.

assay: HT1080 cell viability loss – fluorescence readout (AID 620); conditions: at 10 µM, stronger effect = higher value;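 note: cells exposed to compound overnight then 4 h with Alamar Blue; 0% = vehicle DMSO and 100% = killing control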

Question: With `Cc1cc(NCCCn2ccnc2)n2ncc(-c3ccccc3)c2n1` as the molecule, how does the cytotoxicity read?
Answer: -5.3% (inactive)

Question: With `CCc1nc2c(sc3nc4c(cc32)COC(C)(C)C4)c(=O)n1Cc1ccco1` as the molecule, how does the cytotoxicity read?
Answer: 1.2% (inactive)

Question: For `COc1cc(CC(=O)Oc2ccc3c(c2)OCO3)cc(OC)c1OC`, which cytotoxicity is on record?
Answer: 2.2% (inactive)

Question: For `C=C(C)COc1ccc(-c2n[nH]c(C)c2-c2ccc(Br)cc2)c(O)c1`, which cytotoxicity is on record?
Answer: 50.7% (active)

Question: For `CCOc1cc(C(=O)N2CCc3cc(OC)c(OC)cc3C2)ccc1OC(F)F`, which cytotoxicity is on record?
Answer: 59.3% (active)

Question: For `CCCCCCCCCC(=O)OCC(O)CO` (configuration not stated), which cytotoxicity is on record?
Answer: -10.7% (inactive)

Question: With `COc1ccc(NC(=O)c2ccco2)c(NC(=O)Cc2cccs2)c1` as the molecule, how does the cytotoxicity read?
Answer: -0.8% (inactive)

Question: With `CN(C)CC(C(=O)c1ccccc1)c1ccccc1` (configuration not stated) as the molecule, how does the cytotoxicity read?
Answer: 57.7% (active)

Question: With `CCCCc1ccc(-c2nc(N)n[nH]2)cc1` as the molecule, how does the cytotoxicity read?
Answer: 5.5% (inactive)

Question: Which cytotoxicity does the source give for `CCn1ncc(Br)c1C(=O)Nc1ccc(C(=O)OC(C)C)cc1` here?
Answer: -9.8% (inactive)

Question: Which cytotoxicity does the source give for `O=C(C(NS(=O)(=O)c1cccs1)c1ccccc1)N1CCN(c2ccccc2F)CC1` (configuration not stated) here?
Answer: 1.9% (inactive)

Question: Which cytotoxicity does the source give for `COc1cc(C2C(C#N)=C(N)Oc3cc(O)ccc32)cc(OC)c1OC` (configuration not stated) here?
Answer: 64.7% (active)

Question: Which cytotoxicity does the source give for `N#CC(c1ccccc1)c1ccc2c(C(F)(F)F)cc(C(F)(F)F)nc2n1` (configuration not stated) here?
Answer: -4.8% (inactive)

Question: For `CCOc1cc(S(=O)(=O)N2CC=C(c3ccc(F)cc3)CC2)c(OCC)cc1-n1cnnn1`, which cytotoxicity is on record?
Answer: 52.5% (active)

Question: With `CC(=O)N1CCN(Cc2ccc(Br)s2)CC1` as the molecule, how does the cytotoxicity read?
Answer: -4.4% (inactive)

Question: For `O=C1CC(c2ccc3c(c2)OCO3)c2cc3c(cc2N1)OCCO3` (configuration not stated), which cytotoxicity is on record?
Answer: 8.1% (inactive)

Question: Which cytotoxicity does the source give for `COC(=O)C(Cc1cnc(Cl)s1)(C(=O)OC)c1ccc([N+](=O)[O-])cc1[N+](=O)[O-]` here?
Answer: -2% (inactive)

Question: With `Cc1cc(N2CCCC2)nc(-c2ccccc2O)n1` as the molecule, how does the cytotoxicity read?
Answer: 1.6% (inactive)

Question: For `CC(=O)n1cc(Nc2ccccc2C(=O)O)c2ccccc21`, which cytotoxicity is on record?
Answer: 0.2% (inactive)

Question: For `Cc1cc(C(=O)CSc2nncs2)c(C)n1-c1ccc2c(c1)OCO2`, which cytotoxicity is on record?
Answer: 24.4% (inactive)

Question: With `COc1ccc(Oc2cn[nH]c2-c2ccc(O)cc2O)cc1` as the molecule, how does the cytotoxicity read?
Answer: 19% (inactive)

Question: Which cytotoxicity does the source give for `CN(C)c1ccc(-c2nn3c(-c4ccccc4Cl)nnc3s2)cc1` here?
Answer: 57.2% (active)

Question: With `O=S(=O)(Nc1ccc2c(c1)OCO2)c1ccc(Br)s1` as the molecule, how does the cytotoxicity read?
Answer: 9.9% (inactive)

Question: Which cytotoxicity does the source give for `CC(C)C1N(c2ccccc2)C(N)=C(C#N)C1(C#N)C#N` (configuration not stated) here?
Answer: -5.5% (inactive)

Question: With `CN(C)CCCNC(CC(=O)Nc1ccc(Cl)cc1)C(=O)O` (configuration not stated) as the molecule, how does the cytotoxicity read?
Answer: -0.1% (inactive)

Question: Which cytotoxicity does the source give for `Cc1cccn2c(=O)c3cc(C(=O)NC4CCCC4)c(=N)n(C4CCCC4)c3nc12` here?
Answer: 75% (active)

Question: With `O=C1CC(c2ccncc2)c2cc3c(cc2N1)OCCO3` (configuration not stated) as the molecule, how does the cytotoxicity read?
Answer: 5.6% (inactive)

Question: Which cytotoxicity does the source give for `COc1ccc(S(=O)(=O)Nc2cc3c(C(C)=O)c(C)oc3c3ccccc23)cc1` here?
Answer: 62.6% (active)

Question: For `Cc1ccc(C(=O)c2c(C)oc3c2C(=O)C(=O)c2ccccc2-3)cc1`, which cytotoxicity is on record?
Answer: -5.2% (inactive)

Question: For `CCOC(=O)N1CCN(C(=O)c2ccccc2Oc2ccccc2)CC1`, which cytotoxicity is on record?
Answer: 3.5% (inactive)

Question: For `O=C(CCCN1C(=O)c2ccccc2C1=O)Nc1ccc(S(=O)(=O)N2CCOCC2)cc1`, which cytotoxicity is on record?
Answer: 14.1% (inactive)

Question: For `CCOC(=O)c1c(C)[nH]c(C)c1C(=O)CSc1nnc(-c2ccc(OC(F)F)cc2)o1`, which cytotoxicity is on record?
Answer: 0.8% (inactive)

Question: For `COc1ccc(NS(=O)(=O)c2cc(C(=O)O)ccc2C)cc1`, which cytotoxicity is on record?
Answer: -2.1% (inactive)

Question: For `CCCCN(C(=O)CNC(=O)c1ccco1)C(C(=O)NC1CCCCC1)c1ccc(OC)cc1OC` (configuration not stated), which cytotoxicity is on record?
Answer: -14.5% (inactive)

Question: With `Cc1ccc(NCC(=O)N/N=C\C(Br)=C\c2ccccc2)cc1` as the molecule, how does the cytotoxicity read?
Answer: 8.3% (inactive)

Question: For `CCOC(=O)c1cccc(NC(=O)c2cccnc2)c1`, which cytotoxicity is on record?
Answer: 0.2% (inactive)

Question: For `Fc1ccc(Br)cc1C1C=C(c2ccc(Br)cc2)Nc2ncnn21` (configuration not stated), which cytotoxicity is on record?
Answer: -11.5% (inactive)

Question: With `CCOc1ccc(C(=O)N2CCCC2)cc1OC` as the molecule, how does the cytotoxicity read?
Answer: 4.1% (inactive)

Question: With `COCCNC(=O)C(c1cccs1)N(C(=O)Cn1nnc2ccccc21)c1ccccc1` (configuration not stated) as the molecule, how does the cytotoxicity read?
Answer: 2.1% (inactive)

Question: Which cytotoxicity does the source give for `CN(C)CCCN1c2ccccc2Sc2ccc(C(F)(F)F)cc21` here?
Answer: 54% (active)

Question: With `CSc1nnc(-c2ccccc2)o1` as the molecule, how does the cytotoxicity read?
Answer: -3.8% (inactive)

Question: Which cytotoxicity does the source give for `CCCN1CCN(C(c2cc3cc4c(cc3[nH]c2=O)OCO4)c2nnnn2C(C)(C)C)CC1` (configuration not stated) here?
Answer: 1.4% (inactive)

Question: Which cytotoxicity does the source give for `COCCNC(=O)CN(Cc1ccc2c(c1)OCO2)C(=O)CCC(=O)Nc1nccs1` here?
Answer: -8.1% (inactive)

Question: Which cytotoxicity does the source give for `CCOC(=O)c1ccc(NC(=O)CN2CCc3ccccc3C2)cc1` here?
Answer: -3.7% (inactive)

Question: With `CCOC(=O)c1nc(N)c(=O)n(-c2ccc(C)cc2)n1` as the molecule, how does the cytotoxicity read?
Answer: 5.9% (inactive)

Question: For `CCc1ccc(C2=CC(c3cc(Br)ccc3F)n3ncnc3N2)cc1` (configuration not stated), which cytotoxicity is on record?
Answer: 44.7% (inactive)

Question: Which cytotoxicity does the source give for `Cc1cc(C(=O)OCC(=O)N2CCN(C(=O)c3ccco3)CC2)c(C)n1-c1ccc(F)cc1` here?
Answer: -4.9% (inactive)

Question: For `COc1ccccc1-c1nnc2sc(-c3ccc(N(C)C)cc3)nn12`, which cytotoxicity is on record?
Answer: 33.1% (inactive)

Question: With `Cc1nc(NC2=NCN(CCN3CCOCC3)CN2)nc2c(C)cccc12` as the molecule, how does the cytotoxicity read?
Answer: 4.7% (inactive)

Question: Which cytotoxicity does the source give for `Cc1cc(C(=O)OCC(=O)NCc2ccco2)c(C)n1-c1ccc(F)cc1` here?
Answer: 63.7% (active)

Question: Which cytotoxicity does the source give for `c1ccc(-c2cc(-c3nc(-c4ccccn4)no3)c3ccccc3n2)cc1` here?
Answer: -10.1% (inactive)

Question: For `COc1ccc(Nc2nc(C)cc(C)c2C(N)=O)cc1`, which cytotoxicity is on record?
Answer: 3.9% (inactive)

Question: Which cytotoxicity does the source give for `Cc1cc(C)c2c(N)c(C(=O)NCc3ccco3)sc2n1` here?
Answer: 10.7% (inactive)

Question: Which cytotoxicity does the source give for `CCCOc1ccc(Br)cc1/C=N/O` here?
Answer: -13% (inactive)

Question: For `CCCCNc1c(C(=O)OCC)c(=O)[nH]c2ccccc12`, which cytotoxicity is on record?
Answer: 0.1% (inactive)

Question: Which cytotoxicity does the source give for `O=C1c2ccccc2OC2(C=Cc3ccccc3O2)N1Cc1ccccc1` (configuration not stated) here?
Answer: 15.6% (inactive)

Question: Which cytotoxicity does the source give for `Cc1csc(NC(=O)c2cc3c(s2)CCCCC3)n1` here?
Answer: -7.3% (inactive)

Question: For `COc1cc(C2C3=C(Nc4ncnn42)c2ccccc2CC3)cc(OC)c1OC` (configuration not stated), which cytotoxicity is on record?
Answer: 63.8% (active)

Question: For `CN(C)c1ccc(-c2nn3c(-c4ccncc4)nnc3s2)cc1`, which cytotoxicity is on record?
Answer: 0.5% (inactive)

Question: For `CC(=O)c1ccc(NC(=O)CSc2nc3nc(C)cc(C)n3n2)cc1`, which cytotoxicity is on record?
Answer: -1.8% (inactive)

Question: For `CSC1=Nc2sc3c(c2C2=NCCN12)CCCC3`, which cytotoxicity is on record?
Answer: 7.2% (inactive)

Question: For `C[N+]1(CC(=O)Nc2ccc(F)cc2)CCN(C(=O)c2ccco2)CC1`, which cytotoxicity is on record?
Answer: 15.7% (inactive)

Question: For `COc1ccc(NC(=O)/C(Cl)=C(/Cl)S(=O)Cc2ccccc2)cn1` (configuration not stated), which cytotoxicity is on record?
Answer: 95.5% (active)

Question: For `CC1=CC(C)(C)N(C(=O)c2ccccc2)c2ccc(C)cc21`, which cytotoxicity is on record?
Answer: -8.8% (inactive)

Question: With `COc1cc2c(cc1OC)C1C/C(=N\O)C(CC(C)C)CN1CC2` (configuration not stated) as the molecule, how does the cytotoxicity read?
Answer: -13.4% (inactive)

Question: For `CC1(C(=O)NC2CCCC2)CCC(=O)N1Cc1ccc2c(c1)OCO2` (configuration not stated), which cytotoxicity is on record?
Answer: 20.7% (inactive)

Question: With `O=S(=O)(c1ccc(N2CCC(c3ccc(Cl)cc3)=N2)cc1)N(CCO)CCO` as the molecule, how does the cytotoxicity read?
Answer: -11.6% (inactive)

Question: For `O=C(c1c[nH]c2ccc(F)cc2c1=O)N1CCCCCC1`, which cytotoxicity is on record?
Answer: 67.1% (active)

Question: For `Cc1ccc2c(c1)c(=O)c1c3n2CCN(C(=O)CCl)C3CC1` (configuration not stated), which cytotoxicity is on record?
Answer: 102% (active)

Question: For `COc1ccccc1NC(=O)Cn1nc(C(F)(F)F)c2c1CCCC2`, which cytotoxicity is on record?
Answer: -0.3% (inactive)

Question: With `CSc1cc(-c2ccc(Cl)cc2)n(Cc2ccccc2)c(=O)c1C#N` as the molecule, how does the cytotoxicity read?
Answer: -8.7% (inactive)

Question: Which cytotoxicity does the source give for `CCOC(=O)N1CCN(S(=O)(=O)c2ccc(OCC)c(C)c2)CC1` here?
Answer: 4.4% (inactive)
